Source: the supplement of paper PMC6555819

What was measured:
Assay in all cases: PBM binding z-score (relative to random genomic background probes); higher = stronger binding; sequences stand for … in GC…GCGATTGACAGCGTAGAATGAAGG
[1] = test system: PPARg:RXRa DBDmut IVT, anti-RXR (DBD mutation: RXRa K156A/R161A, NR concentration 270 nM, RXRa partner concentration 90 nM)
Outline: (§1)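 On custom Agilent 4×180K arrays, double-stranded probes with 34-nt variable regions carried direct-repeat seeds, single-nucleotide variants, half-site ablations or random human genomic background. Ligand-free nuclear receptor dimers were applied for 1 h, and binding was read with antibodies against each partner (one per run). Binding z-scores come from regression-normalized fluorescence, with the random background probes as reference.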

[2] = test system: PPARg:RXRa IVT, anti-PPARg (NR concentration 270 nM, RXRa partner concentration 90 nM)
Outline: as §1

[3] = test system: PPARg DBDmut:RXRa IVT, anti-PPARg (DBD mutation: PPARg1 K132A/R137A, NR concentration 270 nM, RXRa partner concentration 90 nM)
Outline: as §1

[4] = test system: PPARg DBDmut IVT, anti-PPARg (DBD mutation: PPARg1 K132A/R137A, NR concentration 270 nM)
Outline: as §1

[5] = test system: PPARg homodimer (NR concentration 180 nM)
Outline: as §1

[6] = test system: PXR:RXRa (NR concentration 270 nM, RXRa partner concentration 90 nM)
Outline: as §1

[7] = test system: PXR homodimer (NR concentration 270 nM)
Outline: as §1

[8] = test system: RARa:RXR (NR concentration 270 nM, RXRa partner concentration 90 nM)
Outline: as §1

[9] = test system: RARa homodimer (NR concentration 270 nM)
Outline: as §1

[10] = test system: RARb:RXRa (NR concentration 270 nM, RXRa partner concentration 90 nM)
Outline: as §1

[11] = test system: RARb homodimer (NR concentration 270 nM)
Outline: as §1

[12] = test system: RARg:RXRa (NR concentration 270 nM, RXRa partner concentration 90 nM)
Outline: as §1

[13] = test system: RARg homodimer (NR concentration 270 nM)
Outline: as §1

[14] = test system: RXRa DBDmut IVT, anti-RXR (DBD mutation: RXRa K156A/R161A, NR concentration 90 nM)
Outline: as §1

[15] = test system: RXRa homodimer (NR concentration 180 nM)
Outline: as §1

[16] = test system: THRa homodimer (NR concentration 90 nM)
Outline: as §1

[17] = test system: VDR homodimer (NR concentration 270 nM)
Outline: as §1

[18] = test system: THRa:RXRa (NR concentration 90 nM, RXRa partner concentration 90 nM)
Outline: as §1

[19] = test system: VDR:RXRa (NR concentration 270 nM, RXRa partner concentration 90 nM)
Outline: as §1

Row | Sequence | PBM binding z-score [1] | PBM binding z-score [2] | PBM binding z-score [3] | PBM binding z-score [4] | PBM binding z-score [5] | PBM binding z-score [6] | PBM binding z-score [7] | PBM binding z-score [8] | PBM binding z-score [9] | PBM binding z-score [10] | PBM binding z-score [11] | PBM binding z-score [12] | PBM binding z-score [13] | PBM binding z-score [14] | PBM binding z-score [15] | PBM binding z-score [16] | PBM binding z-score [17] | PBM binding z-score [18] | PBM binding z-score [19]
1 | GATACAGGGTGAGCTAGAGGCCAGAGTATGGAAA | 0.274 | 0.614 | -0.0983 | -0.828 | -0.261 | -0.31 | -0.845 | 0.0105 | -0.483 | 0.744 | 0.626 | 2.08 | 0.586 | -0.965 | 0.342 | -0.562 | -0.731 | – | –
2 | GCTAGTTTGTCAGTAAAAGGTCACACACCGGTCG | 0.319 | 2.75 | 0.759 | 0.562 | 4.4 | 4.95 | 1.22 | 5.77 | 2.54 | 4.12 | 5.18 | 5.07 | 4.23 | 1.18 | – | 1.61 | 2.4 | 3.6 | 3.95
3 | ATCGAAAGGTCGTGAAGTGAGTATACAGAAAGGC | 0.0713 | 1.76 | 1.63 | 1.88 | 1.75 | 2.66 | 0.278 | 3.39 | 1.2 | 3.73 | 2.17 | 3.85 | 3.56 | 1.38 | 4.35 | 0.0261 | 1.02 | 2.18 | –
4 | TTACCAAGGTGAAAGGTCGGTGATGCACGCCTTG | 2.41 | 4.51 | 1.85 | 0.075 | 1.26 | 2.17 | -0.356 | 3.77 | -0.0129 | 2.65 | 2.16 | 3.18 | 1.51 | -0.134 | – | 0.427 | -0.0558 | 2.66 | 1.38
5 | CAAACTAGGTCACGAAAGGTCAAATTCGAATGAC | 8.4 | 9.14 | 3.89 | 2.38 | 4.71 | 7.07 | 2.34 | 7.31 | 2.58 | 6 | 5.85 | 7.7 | 8.41 | 2.5 | 8.21 | 2.56 | 3.46 | 5.14 | –
6 | ACTAGGTGGTCAGCTGAGGTCACACACAATTCGG | 1.21 | 3.02 | 0.296 | 0.306 | 1.93 | 5.62 | 1.01 | 4.73 | 0.58 | 3.78 | 4.47 | 4.04 | 4.46 | 0.949 | 4.06 | 5.08 | 2.8 | – | –
7 | CAAACTAGGTCAAAGGTCAACGTCGAGCCAACCA | 8.88 | 9.1 | 3.12 | 5.08 | 10.7 | 7.11 | 1.82 | 9.16 | 5.04 | 5.88 | 5.12 | 8.91 | 7.98 | 2.88 | 10.3 | 2.1 | 2.86 | 4.98 | –
8 | CGTCAAAGTTCAAGGCAACGTAACAGAAAGCAGC | 0.106 | 1.35 | -0.0637 | 0.203 | 2.24 | 3.56 | 1.41 | 2.87 | 0.477 | 4.98 | 3.41 | 5.02 | 6.02 | 3.97 | – | -0.246 | 2.61 | 1.72 | 3.3
9 | AGTCAAAGTTCATCAAGGTAACGTAAGATATGCT | 0.277 | 3.34 | 1.59 | 1.26 | 3.05 | 5.4 | 9.31 | 4.3 | 2.24 | 4.9 | 3.86 | 5.57 | 5.96 | 4.57 | 4.81 | 1.23 | 4.97 | 3.8 | –
10 | ATATGTAGGTTACGTCCGGGTCATTCAGGCTATG | 7.35 | 7.47 | 4.19 | 3.42 | 3.1 | 3.87 | 2.03 | 4.08 | 0.587 | 2.47 | 3.02 | 4.03 | 2.34 | 1.06 | – | 2.88 | 2.91 | 4.01 | 4.14
11 | TTACCAAGGTGACCTGAGGTCGTTGATCCAACTC | 1.69 | 2.92 | 0.109 | -0.145 | 1.47 | 5.57 | 1.38 | 3.89 | -0.101 | 2.5 | 3.13 | 3.18 | 2.35 | 0.664 | 3.64 | 3.94 | 3.65 | – | 4.87
12 | CCTAGTTGGTCAGGAGGTCCCACACCGGATATGA | 0.207 | 0.483 | -0.124 | -0.0969 | 1.06 | -0.0476 | 0.63 | -0.0305 | 0.95 | 0.64 | 0.775 | 0.48 | 0.629 | -0.686 | 0.0541 | 0.411 | 0.335 | -0.131 | –
13 | TAGCCTAGGTCATGCGGGTCAGTATAGTGTCGGC | 2.38 | 3.65 | 0.284 | -0.506 | 1.03 | 3.67 | 1.56 | 3.45 | -0.237 | 4.05 | 4.27 | 4.91 | 4.9 | 1.07 | 4.2 | 1.35 | 2.26 | 3.75 | –
14 | TCATATAGGTTAAGGTGAAAGTCGAACGATATGA | 4.9 | 4.89 | 1.69 | 1.29 | 1.49 | 1.04 | -0.203 | 2.19 | 0.984 | 2.49 | 1.66 | 2.3 | 2.08 | 0.797 | 2.45 | 2.71 | 0.253 | 3.33 | –
